Test results as given in PubChem BioAssay (NCATS).
Inconclusive results are not listed. Calls of active or inactive are those of the source. Calls come from the whole dose curve; as a rule, active = well fitted curve in the direction sought with a large enough effect; inconclusive = small, poorly fitted or top-dose-only effect, or another doubt; inactive = no such curve, though single readings can be large; an effect the other way counts as inactive or inconclusive.

Key:
[1] = Quantitative High-Throughput drug screen in 47 multiple myeloma cell lines against the NCATS MIPE library collection: JIM1_ECACC cell viability assay (AID 1918964)
In short: (§1)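 Inhibition of cell viability is measured here. Each line was plated at 500 cells per well, treated with MIPE 4.0 drugs, kept 48 hours at 37C, then assayed for ATP content by CellTiter-Glo luminescence.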

[2] = Quantitative High-Throughput drug screen in 47 multiple myeloma cell lines against the NCATS MIPE library collection: Karpas25_ECACC cell viability assay (AID 1918968; note: nearly all actives have a fitted effect of over 35% in size)
In short: as §1

[3] = Quantitative High-Throughput drug screen in 47 multiple myeloma cell lines against the NCATS MIPE library collection: KMS27_JCRB cell viability assay (AID 1918970); note: nearly all actives have a fitted effect of over 30% in size
In short: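 Each line is seeded at 500 cells per well and treated with library compounds for 48 hours under 37 °C, 5% CO2. CellTiter-Glo is then added for 5 min at room temperature before median relative luminescence is recorded.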

[4] = Quantitative High-Throughput drug screen in 47 multiple myeloma cell lines against the NCATS MIPE library collection: KMS12PE_JCRB cell viability assay (AID 1918972); note: nearly all actives have a fitted effect of over 30% in size
In short: (§2)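 CellTiter-Glo ATP luminescence gave viability after 48 h compound treatment at 37C of 500 multiple myeloma cells per well. Normalisation used DMSO-only wells as 100% and media-only wells as 0% viability; primary qHTS of approved and investigational drugs.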

[5] = Quantitative High-Throughput drug screen in 47 multiple myeloma cell lines against the NCATS MIPE library collection: KMS21BM_JCRB cell viability assay (AID 1918974); details: ATP luminescence, 48 h; viability: at 45.8 µM (top of the series) unless noted
In short: as §1

[6] = Quantitative High-Throughput drug screen in 47 multiple myeloma cell lines against the NCATS MIPE library collection: KMS26_JCRB cell viability assay (AID 1918975); note: nearly all actives have a fitted effect of over 45% in size
In short: (§3)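 Viability readout: CellTiter-Glo luminescence following 5 min room-temperature incubation with reagent. Prior exposure: 48 h, 37C, humidified 5% CO2, 500 cells per well.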

[7] = Quantitative High-Throughput drug screen in 47 multiple myeloma cell lines against the NCATS MIPE library collection: MOLP8_DSMZ cell viability assay (AID 1918977); note: nearly all actives have a fitted effect of over 45% in size
In short: (§4)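 ATP-based CellTiter-Glo luminescence after 48 h drug exposure (37 °C, 5% CO2) of 500 myeloma cells per well. DMSO-only wells set 100% viability, media-only wells 0%; MIPE 4.0 library added by pin tool.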

[8] = Quantitative High-Throughput drug screen in 47 multiple myeloma cell lines against the NCATS MIPE library collection: NCIH929_DSMZ cell viability assay (AID 1918978); note: nearly all actives have a fitted effect of over 35% in size
In short: as §4

[9] = Quantitative High-Throughput drug screen in 47 multiple myeloma cell lines against the NCATS MIPE library collection: OCIMY1_PLB cell viability assay (AID 1918979); note: nearly all actives have a fitted effect of over 35% in size
In short: as §4

[10] = Quantitative High-Throughput drug screen in 47 multiple myeloma cell lines against the NCATS MIPE library collection: LP1_DSMZ cell viability assay (AID 1918982); note: nearly all actives have a fitted effect of over 35% in size
In short: as §4

[11] = Quantitative High-Throughput drug screen in 47 multiple myeloma cell lines against the NCATS MIPE library collection: INA6_PLB cell viability assay (AID 1918965; note: nearly all actives have a fitted effect of over 55% in size)
In short: as §2

[12] = Quantitative High-Throughput drug screen in 47 multiple myeloma cell lines against the NCATS MIPE library collection: KMS20_JCRB cell viability assay (AID 1918973); note: nearly all actives have a fitted effect of over 45% in size
In short: as §1

[13] = Quantitative High-Throughput drug screen in 47 multiple myeloma cell lines against the NCATS MIPE library collection: MM1S_ATCC cell viability assay (AID 1918980); note: nearly all actives have a fitted effect of over 45% in size
In short: as §4

[14] = Quantitative High-Throughput drug screen in 47 multiple myeloma cell lines against the NCATS MIPE library collection: JJN3_DSMZ cell viability assay (AID 1918966; note: nearly all actives have a fitted effect of over 50% in size)
In short: as §1

[15] = Quantitative High-Throughput drug screen in 47 multiple myeloma cell lines against the NCATS MIPE library collection: KMS12BM_JCRB cell viability assay (AID 1918971); note: nearly all actives have a fitted effect of over 35% in size
In short: as §3

[16] = Quantitative High-Throughput drug screen in 47 multiple myeloma cell lines against the NCATS MIPE library collection: MMM1_PLB cell viability assay (AID 1918976); note: nearly all actives have a fitted effect of over 35% in size
In short: as §4

[17] = Quantitative High-Throughput drug screen in 47 multiple myeloma cell lines against the NCATS MIPE library collection: MM1R_ATCC cell viability assay (AID 1918981); note: nearly all actives have a fitted effect of over 35% in size
In short: as §4

[18] = Quantitative High-Throughput drug screen in 47 multiple myeloma cell lines against the NCATS MIPE library collection: H1112_PLB cell viability assay (AID 1918967; note: nearly all actives have a fitted effect of over 30% in size)
In short: as §1

[19] = Quantitative High-Throughput drug screen in 47 multiple myeloma cell lines against the NCATS MIPE library collection: JIM3_ECACC cell viability assay (AID 1918963; note: nearly all actives have a fitted effect of over 35% in size)
In short: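 Myeloma cells (500 per well) were exposed to MIPE 4.0 compounds by pin transfer and incubated 48 hours at 37C, 5% CO2. Viability was read as ATP by CellTiter-Glo luminescence, normalised to DMSO (100%) and media-only (0%) wells.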
Potency is the fitted concentration of half-maximal effect.

Cc1cn([C@H]2C=C[C@@H](CO)O2)c(=O)[nH]c1=O
inactive: Potency [1] | Potency [3] | Potency [4] | Potency [6] | Potency [7] | Potency [8] | Potency [9] | Potency [10]
active: Potency [2] 12.1 µM | viability [5] 91.7% [at 92.2 µM]

CN1CCC(=C2c3ccccc3CC(=O)c3sccc32)CC1
inactive: Potency [4] | Potency [12] | Potency [5] | Potency [7] | Potency [9] | Potency [10]
active: Potency [11] 8.33 µM | Potency [2] 7.43 µM | Potency [8] 4.18 µM | Potency [13] 16.6 µM

NCCc1cnc[nH]1
inactive: Potency [11] | Potency [14] | Potency [2] | Potency [3] | Potency [15] | Potency [4] | Potency [6] | Potency [8] | Potency [9]
active: Potency [16] 0.0132 µM | Potency [17] 1.87 µM

C[C@](N)(Cc1ccc(O)c(O)c1)C(=O)O
inactive: Potency [3] | Potency [4]
active: Potency [14] 18.7 µM | Potency [2] 20.9 µM | Potency [12] 16.6 µM | Potency [5] 20.9 µM | Potency [16] 5.26 µM | Potency [7] 13.2 µM | Potency [9] 16.6 µM | Potency [17] 20.9 µM

O=c1c(O)c(-c2ccc(O)c(O)c2)oc2cc(O)cc(O)c12
active: Potency [11] 11.8 µM | Potency [18] 20.9 µM | Potency [2] 16.6 µM | Potency [8] 7.43 µM | Potency [13] 26.4 µM
inactive: Potency [7]

Nc1ccn([C@H]2CC[C@@H](CO)O2)c(=O)n1
active: Potency [19] 26.4 µM
inactive: Potency [18] | Potency [4] | Potency [6] | Potency [7]

C[C@H]1c2cccc(O)c2C(O)=C2C(=O)[C@]3(O)C(O)=C(C(N)=O)C(=O)[C@@H](N(C)C)[C@@H]3[C@@H](O)[C@@H]21
active: Potency [11] 37.2 µM | Potency [2] 16.6 µM | Potency [4] 29.6 µM | Potency [6] 23.5 µM | Potency [8] 18.7 µM
inactive: Potency [3] | Potency [10]

CCCNCC(O)COc1ccccc1C(=O)CCc1ccccc1 (stereo not given)
inactive: Potency [19] | Potency [14] | Potency [15] | Potency [7] | Potency [8] | Potency [17]
active: Potency [2] 16.6 µM

CN1CCC(=C2c3ccccc3C=Cc3ccccc32)CC1
active: Potency [11] 11.8 µM | Potency [18] 11.8 µM | Potency [2] 7.43 µM | Potency [3] 23.5 µM | Potency [4] 20.9 µM | Potency [12] 9.35 µM | Potency [8] 5.9 µM | Potency [13] 14.8 µM | Potency [17] 23.5 µM

COc1ccc2[nH]cc(CCNC(C)=O)c2c1
inactive: Potency [2] | Potency [3] | Potency [15] | Potency [4] | Potency [12] | Potency [7] | Potency [8] | Potency [9]
active: Potency [1] 0.0074 µM | Potency [6] 9.35 µM | Potency [13] 0.372 µM | Potency [17] 5.26 µM

NS(=O)(=O)c1cc2c(cc1Cl)NCNS2(=O)=O
inactive: Potency [11] | Potency [3] | Potency [4] | Potency [7] | Potency [8] | Potency [9] | Potency [10]
active: Potency [14] 7.43 µM | Potency [18] 9.35 µM | Potency [16] 16.6 µM

NCCS(=O)(=O)O
inactive: Potency [15] | Potency [4] | Potency [12] | Potency [6] | Potency [8] | Potency [9] | Potency [13] | Potency [17] | Potency [10]

CC12CC3CC(C)(C1)CC(N)(C3)C2
inactive: Potency [1] | Potency [15] | Potency [9] | Potency [10]
active: Potency [11] 20.9 µM | Potency [2] 20.9 µM | Potency [12] 20.9 µM | Potency [13] 18.7 µM

CC(CCc1ccc(O)cc1)NCCc1ccc(O)c(O)c1 (stereo not given)
inactive: Potency [12]
active: Potency [11] 18.7 µM | Potency [14] 14.8 µM | Potency [2] 18.7 µM | Potency [3] 18.7 µM | Potency [15] 14.8 µM | Potency [4] 20.9 µM | Potency [16] 10.5 µM | Potency [9] 18.7 µM | Potency [13] 10.5 µM | Potency [17] 18.7 µM | Potency [10] 20.9 µM

CN1C(C(=O)Nc2ccccn2)=C(O)c2ccccc2S1(=O)=O
inactive: Potency [19] | Potency [14] | Potency [18] | Potency [15] | Potency [4] | Potency [6] | Potency [7] | Potency [8] | Potency [9] | Potency [10]

O=C(c1ccc(OCCN2CCCCC2)cc1)c1c(-c2ccc(O)cc2)sc2cc(O)ccc12
inactive: Potency [9]
active: Potency [1] 37.2 µM | Potency [11] 18.7 µM | Potency [14] 20.9 µM | Potency [3] 20.9 µM | Potency [4] 23.5 µM | Potency [12] 16.6 µM | Potency [5] 13.2 µM | Potency [6] 20.9 µM | Potency [8] 23.5 µM

CC(C)(Oc1ccc(C2CC2(Cl)Cl)cc1)C(=O)O (stereo not given)
inactive: Potency [19] | Potency [15] | Potency [4] | Potency [16] | Potency [8] | Potency [9] | Potency [10]
active: Potency [13] 9.59 µM | Potency [17] 48.1 µM

CN(C)C(=N)N=C(N)N
inactive: Potency [11] | Potency [2] | Potency [3] | Potency [4] | Potency [12] | Potency [6] | Potency [8] | Potency [9] | Potency [13] | Potency [17]

Nc1nnc(-c2cccc(Cl)c2Cl)c(N)n1
inactive: Potency [1] | Potency [3] | Potency [6] | Potency [9] | Potency [10]
active: Potency [2] 20.9 µM | Potency [8] 23.5 µM | Potency [13] 11.8 µM

CN1CCN(C2=Nc3cc(Cl)ccc3Nc3ccccc32)CC1
active: Potency [2] 26.4 µM | Potency [13] 14.8 µM
inactive: Potency [1] | Potency [3] | Potency [15] | Potency [6] | Potency [7] | Potency [9] | Potency [17] | Potency [10]

OCCN(CCO)c1nc(N2CCCCC2)c2nc(N(CCO)CCO)nc(N3CCCCC3)c2n1
active: Potency [1] 23.5 µM | Potency [14] 23.5 µM | Potency [2] 26.4 µM | Potency [3] 20.9 µM | Potency [15] 26.4 µM | Potency [4] 23.5 µM | Potency [16] 23.5 µM | Potency [7] 16.6 µM | Potency [13] 20.9 µM

Cn1ccc2cc3c(cc21)CCN3C(=O)Nc1cccnc1
inactive: Potency [17]
active: Potency [11] 14.8 µM | Potency [2] 20.9 µM | Potency [4] 20.9 µM

CC(C)Cc1ccc(C(C)C(=O)O)cc1 (stereo not given)
active: Potency [11] 1.62 µM
inactive: Potency [19] | Potency [3] | Potency [7] | Potency [8] | Potency [9] | Potency [13] | Potency [17] | Potency [10]
